Measurements published in PubChem BioAssay (NCI).
This is part of a sample that, as a whole, favours compounds with a hit. Of some 83,000 tested, about 20% had one in any assay.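 Values shown are percent growth following 48 h exposure of cells in 96-well plates to a single concentration of compound; below 10 was considered active.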 Active and inactive are the calls of the source.

These compounds were tested on MDA-MB-468 breast (assay: NCI-60 one-dose screen, 48 h (100 = growth as untreated, 0 = no growth, -100 = all killed)). Conditions: 10 µM unless noted.

SMILES | growth
COc1ccc(-n2c(N)c(-c3nc4ccccc4[nH]3)cc(C#N)c2=O)cc1 | 93.1% (inactive)
CCOC(=O)c1ccc(NC(=O)NC2=NCCS2)cc1 | 29.6% (inactive)
COc1cc(/C=C/c2ccnc3ccccc23)cc(OC)c1OC | -8% (active)
NS(=O)(=O)c1ccc(CCN2C(=O)/C(=C\c3ccccc3)C=C2c2ccc(Cl)cc2)cc1 | 103% (inactive)
CC(=NNc1ncnc2ccccc12)c1ccc(S(C)(=O)=O)cc1 | 103% (inactive)
CC(O)c1ncc(/C=C2\SC(=S)N(Cc3ccccc3)C2=O)s1 (stereo not drawn) | 65.6% (inactive)
COC(=O)CCSC1=C(C)C(=O)c2ccccc2C1=O | -24.5% (active)
CC(C)(C)C(=O)Nc1nc2c(s1)CCc1ccn(S(=O)(=O)c3ccccc3)c1-2 | 88.7% (inactive)
C=C(C)[C@@H]1CC[C@]2(C(=O)OCCOCCOCC[P+](c3ccccc3)(c3ccccc3)c3ccccc3)CC[C@]3(C)[C@H](CC[C@@H]4[C@@]5(C)CC[C@H](C)C(C)(C)[C@@H]5CC[C@]43C)[C@@H]12 | -67.6% (active)
COc1ccc(NC(=O)COCCOCCNC[C@@H]2C(=O)O[C@H]3[C@H]2CC/C(COC(=O)OC/C2=C/CC[C@@]4(C)O[C@H]4[C@H]4OC(=O)[C@@H](CN(C)C)[C@@H]4CC2)=C\CC[C@@]2(C)O[C@@H]32)c(O)c1C(N)=O | -19.5% (active)
C=C1C(=O)O[C@H]2[C@H]1CC/C(COC(=O)c1cc(OC)c(OC)c(OC)c1)=C\CC[C@@]1(C)O[C@@H]21 | -33.2% (active)
CN1C(=O)/C(=C/c2ccc(C(=O)Nc3ncc(Cc4cccc(C(F)(F)F)c4)s3)cc2)SC1=S | -2.76% (active)
Cc1c(C(N)=O)sc2ncn(CC(=O)Nc3ccc(Cl)cc3)c(=O)c12 | 92.1% (inactive)
Nc1ccc(SSc2ccc(N)cc2)cc1 | 101% (inactive)
COc1cc(NCCCN(CC(C)C)CC(C)C)c2ncccc2c1 | -27.1% (active)
CC(C)CCC[C@@H](C)[C@H]1CCC2C3=CCC4C(=O)C=CC(=O)C4C3CC[C@@]21C (stereo partly drawn) | 2.69% (active)
Cc1ccc(S(=O)(=O)N(CC[C@@H]2C[C@H]2c2cc3ccccc3o2)S(=O)(=O)c2ccc(C)cc2)cc1 | 80% (inactive)

SMILES | growth
COc1ccc(CC(C#N)c2ccc(Cl)cc2)cc1 (stereo not drawn) | 24% (inactive)
CC1(C)CC(=O)C=C(N)C1 | 90.5% (inactive)
C#C[C@]1(O)CC[C@H]2[C@@H]3CC=C4c5sc(-c6ccc(F)cn6)nc5CC[C@]4(C)[C@H]3CC[C@@]21C | 43.4% (inactive)
O=C(NNc1nc2cc(F)ccc2n2c(CN3CCCC3)ccc12)c1cnccn1 | -14.4% (active)
O=C1NN(c2ccccc2)C(c2ccc(Cl)cc2)N2CCC[C@H]12 (stereo partly drawn) | 98.7% (inactive)
CC(C)(C)c1ccc(C(=O)Nc2sc3c(c2C(N)=O)CCC(O)C3)cc1 (stereo not drawn) | 32.3% (inactive)
COc1ccc(C(=O)c2cc3c(N)c(C(=O)Nc4cccc(OC)c4)sc3nc2C)cc1 | 4.38% (active)
NS(=O)(=O)c1ccc(Nc2nc(O)c(/C=C3\C=Nc4ccccc43)s2)cc1 | 104% (inactive)
CC(=O)NNC(=O)c1sc(NC(C)=O)nc1C | 104% (inactive)
O=C(Nc1ccc(F)cc1)c1c(NC(=O)C(F)(F)F)sc2c1CCCCC2 | -17% (active)
N#Cc1c(-c2ccc(F)cc2)nc(N=Nc2c(O)[nH]c3ccc(Cl)cc23)nc1N1CCOCC1 | 47.1% (inactive)
Cn1ccc(Cc2cnc(N)s2)n1 | 103% (inactive)
CCC(C)[C@H](NC(C)=O)C(=O)N[C@@H](CCCNC(=N)N)C(=O)N[C@@H](CCCCN)C(=O)N[C@@H](CC1CCC(O)CC1)C(=O)NC(C(=O)N[C@@H](CCSC)C(=O)N[C@@H](CCCNC(=N)N)C(=O)N[C@@]1(C)CCC/C=C\CCC[C@@](C)(C(=O)NC(C(=O)N[C@@H](CCC(=O)O)C(=O)N[C@@H](CC(C)C)C(=O)N[C@H](C(=O)N[C@@H](CCC(=O)O)C(N)=O)C(C)C)[C@@H](C)O)NC(=O)[C@H](CCC(N)=O)NC(=O)[C@H](CC(C)C)NC(=O)[C@H](CC(C)C)NC1=O)[C@@H](C)O (stereo partly drawn) | 99.7% (inactive)
N#CC(I)CS(=O)(=O)c1ccccc1 (stereo not drawn) | 25% (inactive)
CC1(C)N=C(N)N=C(N)N1c1cccc(CCc2ccccc2)c1 | 16.6% (inactive)
O=C(Nc1nc(-c2ccccc2Cl)cs1)c1cc(-c2ccccc2)nc2ccc(Cl)cc12 | 90.9% (inactive)
